Assay outcomes as filed in PubChem.
This is a sample that favours compounds with a hit; in the whole collection about 3.7% have one here.
DRV1 agonist: GPR32 (DRV1) agonism, beta-arrestin recruitment; CHO-K1 GPR32 beta-arrestin PathHunter luminescence, 90 min; zero percent set by DMSO-only wells; hit rate 2.5% among 48,000; O75388; activation, % at 76.9 µM;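 active = activation of at least 60% and not above a set upper limit, about 1 call in 100 departs from these limits; inconclusive = activation of 40% to 60%, or above that upper limit; inactive = activation under 40%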; also: 0% is about no effect
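Agonism was scored as beta-arrestin recruitment to ProLink-fused GPR32 in stably transfected CHO-K1 cells, giving a chemiluminescent beta-Gal signal; compounds were incubated 90 min at 37 °C.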
B2AR arrestin ag: agonists recruiting beta-arrestin to human beta2-adrenergic receptor; 44,000 tested, under 10 active; HTLA Tango cells, beta-arrestin recruitment, luciferase luminescence, 18 h; Potency, µM (doses to about 46.1 µM), actives largely listed as activators; AID 1347077;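 also: potency is read from the fitted curve at half-maximal effect; 0% = DMSO and full agonism = EC100 isoproterenol or metaproterenol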
Target sequence (P07550 whole entry, looked up): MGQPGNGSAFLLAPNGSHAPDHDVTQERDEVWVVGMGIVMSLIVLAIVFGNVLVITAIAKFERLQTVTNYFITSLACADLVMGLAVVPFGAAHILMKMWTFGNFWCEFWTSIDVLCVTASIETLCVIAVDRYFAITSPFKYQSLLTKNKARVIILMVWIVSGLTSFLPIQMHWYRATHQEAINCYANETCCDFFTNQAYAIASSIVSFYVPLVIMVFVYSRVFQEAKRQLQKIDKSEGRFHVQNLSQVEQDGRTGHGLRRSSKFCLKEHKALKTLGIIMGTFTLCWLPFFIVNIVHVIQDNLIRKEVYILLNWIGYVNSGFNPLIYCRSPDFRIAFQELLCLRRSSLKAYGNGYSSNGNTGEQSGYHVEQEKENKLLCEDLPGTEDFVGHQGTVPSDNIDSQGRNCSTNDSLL
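First, Tango cells carrying beta2-AR and beta-arrestin fusions received compound up to 46 microM. After 18 hr at 37 degrees C, luciferase substrate was added for 15 minutes, then luminescence gave %Activity for curve fitting.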
GALK inhibitor: GALK (human) enzyme inhibition; P51570; recombinant GALK, Kinase-Glo ATP luminescence, 1 h; Potency, µM (titrated, usually from 57.5 µM), without a hit: top-dose activity, negative = inhibition, most hits filed as inhibitors; 44,000 tested, under 10 active; AID 1347072;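 also: plate controls were full GALK reaction for no effect and reaction lacking GALK for full effect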
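Luminescent ATP-depletion readout (Kinase-Glo Plus) after 1 h room-temperature incubation of human GALK (5 nM) with galactose 100 µM and ATP 35 µM, pH 8.0 HEPES/Mg2+ buffer; compounds tested in qHTS format.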
TSG101-PTAP inh: inhibitors of HIV-1 PTAP binding to human TSG101, validation; Q99816; Fluorescence polarization, FITC-PTAP peptide/Tsg101, 20 min; Potency, µM (top dose mostly 115 µM), usual class: inhibitors; 44,000 tested, under 10 active; AID 1347069; also: potency is read from the fitted curve at half-maximal effect; 0% is about no effect
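Compounds pinned into 10 uM Tsg101 binding domain, then 50 nM FITC-PTAP peptide added in pH 7.5 HEPES buffer; FP read after 20 min, room temperature. Total S+P intensity flags fluorescent compounds; active cut-off <25 µM, efficacy <60%.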
HTT promoter inh: inhibitors of huntingtin promoter activity | HEK293 HTT promoter firefly luciferase reporter, 24 h | Potency, µM (doses to about 57.5 µM), for the others: top-dose activity change, negative = inhibition, usual class: inhibitors | hit rate 0.93% among 48,000 | AID 1508623; also: potency is read from the fitted curve at half-maximal effect; nearly all actives have a fitted effect of over 50% in size
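Luminescence was read after Dual-Glo reagent and a 10 min room-temperature incubation. Values were normalized to vehicle (0% activity) and zero RLU (-100% activity). Reporter HEK293 cells had been exposed to compounds (up to 57.5 uM final) for 24 h.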
HTT-AS act: HTT-AS promoter activation; Potency, µM (titrated, usually from 57.5 µM), for the others: at the top dose activity change, positive = activation, usual class: activators; hit rate 0.24% among 48,000; HEK293 HTT-AS promoter firefly luciferase reporter, 24 h; response scale: percent change from vehicle, -100% = no light; also: potency is read from the fitted curve at half-maximal effect; nearly all actives have a fitted effect of over 55% in size
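HEK293 luciferase promoter-reporter cells (2,500/well) plated 24 h, then compounds added at up to 57.5 uM final for 24 h at 37 °C. Firefly luminescence by Dual-Glo, normalized to vehicle (0%) and zero RLU (-100%).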
* marks the source's active call; other numbers are inactive results; i = inactive; ? = inconclusive; / = no result shown; [ ] = dose if it differs, or a comment. Unless noted, calls follow the shape of the dose curve; as a rule, active = well fitted curve in the direction sought with a large enough effect; inconclusive = small, poorly fitted or top-dose-only effect, or another doubt; inactive = no such curve, though single readings can be large; an effect the other way counts as inactive or inconclusive.

SMILES | DRV1 agonist | B2AR arrestin ag | GALK inhibitor | TSG101-PTAP inh | HTT promoter inh | HTT-AS act
CCCCCCOC(=O)N=C(N)c1ccc(NCc2nc3cc(C(=O)N(CCC(=O)OCC)c4ccccn4)ccc3n2C)cc1 | / | / | / | / | -19% | -24%
CCn1c2c(c(=O)n3ncc(C(=O)N4CCN(c5ccc(C(C)=O)cc5)CC4)c13)CN(Cc1ccc(OC)cc1)CC2 | 4 | i | 2% | i | ? | -48%
CC(=O)N1CCCc2cc(S(=O)(=O)N3CCC(C(=O)Nc4c(C)cccc4C)CC3)ccc21 | -3 | i | 0% | i | 20µM* | -47%
COc1cc(C)c(Sc2cnc(NC(=O)c3ccc(CNC(C)C(C)(C)C)cc3)s2)cc1C(=O)N1CCN(C(C)=O)CC1 (stereo not drawn) | / | / | / | / | -23% | -9%
CCOc1ccc(CNCCSc2nnnn2C)cc1OC | -6 | i | 2% | i | -5% | -7%
COc1cccc(NC(=O)CSc2nnc(COc3ccc(Cl)cc3)o2)c1 | 16 | i | -1% | i | / | /
Cc1ccc2nc(-c3cccc(NC(=O)CSc4ccc(Cl)cc4)c3)oc2c1 | -25 | i | 9% | i | 29% | ?
C#C[C@]1(O)CC[C@H]2[C@@H]3CCc4cc(OC)ccc4[C@H]3CC[C@@]21C | 69* | / | / | / | 14% | 5%
COc1ccc(OC)c(CC2C(=O)Nc3ccc(Br)cc32)c1 (stereo not drawn) | -19 | i | -9% | i | 20µM* | -51%
CC1(C)SCCN(S(=O)(=O)c2ccc(OCC#CCO)cc2)[C@@H]1C(=O)NO | / | / | / | / | 2% | -2%
Cc1noc(/C=C/c2ccco2)c1S(=O)(=O)N1CCC(C(=O)Nc2ccc(F)c(Cl)c2)CC1 | -15 | i | -1% | i | 32µM* | -45%
CCOc1ccc(NC(=O)Nc2ccc3snnc3c2)cc1 | 87* | i | -3% | i | -8% | -4%
CCOc1ccc(-c2nc(CSCC(=O)NCCc3ccc(OCC)c(OCC)c3)c(C)o2)cc1 | 2 | i | 4% | i | 14µM* | -49%
O=c1c(-c2ccc(O)cc2)coc2cc(OC3O[C@H](CO)[C@H](O)[C@H](O)[C@H]3O)cc(O)c12 (stereo partly drawn) | / | / | / | / | 11% | 4%
CC(C)(C)COc1ccc(-n2cc(C(=O)O)cn2)cc1C#N | / | / | / | / | ? | -78%
CCNc1ccc(-c2nc(-c3ccco3)no2)cc1[N+](=O)[O-] | -7 | i | -2% | i | 63% | 0.35µM*
O=C(CCCCn1c(=O)[nH]c2ccsc2c1=O)N1CCN(c2cccc(C(F)(F)F)c2)CC1 | 74* | i | 3% | i | ? | -40%
CCN(CC)S(=O)(=O)c1nnc(NC(=O)c2ccc(C(C)C)cc2)s1 | 75* | i | 0% | i | ? | -25%
CCn1ccc2c(OCC(=O)NCc3ccccc3)cccc2c1=O | 22 | i | -3% | i | -23% | -10%
O=C1N(Cc2ccccc2)c2ccccc2C1(O)c1c[nH]c2ccccc12 (stereo not drawn) | ? | i | 6% | i | -20% | -16%
CCN(CC)c1ccc(C(=C2C=CC(=[N+](CC)CC)C=C2)c2cc(S(=O)(=O)O)ccc2S(=O)(=O)[O-])cc1 | -78 | / | / | / | ? | -56%
Cc1cccc(N(C)c2nc3ccc(C)cc3n3nnnc23)c1 | -24 | i | 5% | i | / | /
COc1ccccc1CNC(=O)Cn1c(-c2cccs2)cc2cc(F)ccc21 | 103* | i | 1% | i | -22% | -8%
Cc1cccc2c1CC[C@H](CN1CCC(c3c(Cl)cccc3Cl)CC1)C[C@@H]2O | / | / | / | / | 2% | 5%
NS(=O)(=O)c1cc(C(=O)NN2C[C@H]3[C@H]4CCC(C4)[C@H]3C2)ccc1Cl | 3 | / | / | / | 12% | 3%
SMILES | DRV1 agonist | B2AR arrestin ag | GALK inhibitor | TSG101-PTAP inh | HTT promoter inh | HTT-AS act
COc1cc(Cl)c(NC(=O)CN(C)S(=O)(=O)c2ccc3c(c2)CCCC(=O)N3)c(OC)c1 | 67* | i | -2% | i | ? | -29%
C[C@@H]1[C@H](C)CC[C@]2(C(=O)O)CC[C@]3(C)C(=CC[C@@H]4[C@@]5(C)C[C@@H](O)[C@H](O)[C@@](C)(CO)[C@H]5CC[C@]43C)[C@@H]12 | / | / | / | / | -5% | -10%
CC(C)CC(=O)Nc1cccc(-c2cn3cccnc3n2)c1 | 45 | i | 2% | i | 78% | 16µM*
Cc1ccc(C2CC(=O)Nc3cc4c(cc32)OCCO4)cc1 (stereo not drawn) | 62* | i | 1% | i | ? | -26%
Cc1sccc1Br | -7 | / | / | / | 4% | -6%
COc1ccc(-c2cc(C(F)(F)F)nc(SCCC(=O)Nc3ccc(O)cc3)n2)cc1 | 86* | i | 0% | i | ? | -38%
CCOc1cc(Cl)c(S(=O)(=O)n2cc(C)nc2CC)cc1Cl | 15 | i | 8% | i | 16µM* | -69%
CCN(CC)S(=O)(=O)c1nnc(NC(=O)c2ccc(C)cc2)s1 | 32 | i | 2% | i | 5% | 10%
Cc1cc2[nH]c(=O)c(=O)[nH]c2cc1S(=O)(=O)N1CCN(c2ccccc2)CC1 | 95* | i | 3% | i | 8% | -6%
Cc1ccc(C(=O)Nc2ccc(CN3CCN(C)CC3)c(C(F)(F)F)c2)cc1C#Cc1cnc2cccnn12 | / | / | / | / | ? | -22%
O=C(Nc1cccc(Cl)c1)c1c(NC(=O)C(F)(F)F)sc2c1CCCC2 | 37 | i | -1% | i | 1.8µM* | -94%
CCOc1ccc(Cc2nccc3cc(OCC)c(OCC)cc23)cc1OCC | 88* | / | / | / | ? | -53%
C[C@H](NCc1ccc2c(c1)nc(NC(=O)c1ccc(-c3cn[nH]c3)s1)n2CCc1ccccc1)C(C)(C)C | / | / | / | / | ? | -43%
CC(C)C[C@@H](N)[C@H](O)C(=O)N[C@H](C(=O)N[C@H](C(=O)N[C@@H](CC(=O)O)C(=O)O)C(C)C)C(C)C | / | / | / | / | -22% | -11%
CCCOC(=O)c1cccc(Nc2nc(C(=O)OCC)nc3ccccc23)c1 | 93* | i | -2% | i | ? | -51%
Cc1cc2c(F)c(Oc3ncnn4cc(OC[C@@H](C)O)c(C)c34)ccc2[nH]1 | / | / | / | / | -22% | -30%
O=c1ccn([C@@H]2O[C@H](CO)[C@H](O)[C@H]2O)c(=O)[nH]1 | / | / | / | / | ? | 4%
Cc1cccc(Cn2nnc(C(=O)Nc3cc(C)ccc3C)c2N)c1 | 16 | i | 18% | i | ? | -27%
CCN(c1cccc(C)c1)S(=O)(=O)c1ccc2[nH]cc(C(=O)NCCCOC)c(=O)c2c1 | 97* | i | 1% | i | ? | -29%
Oc1ccc(-c2ccc(-c3cc(Nc4cccc(CNC5CC5)c4)n[nH]3)cc2)c(O)c1 | / | / | / | / | ? | -19%
CCOc1ccc(CCNC(=O)c2ccc3[nH]c(C)c(C)c3c2)cc1 | 72* | i | 1% | i | -21% | -19%
